Bioassay records: PubChem BioAssay, National Center for Advancing Translational Sciences (NCATS)
Only some compounds are listed: those with a hit (about 4.2% of all), similar ones and a draw of the others.
Tau filament bind: binds recombinant human tau filaments | recombinant tau filaments, thioflavin S fluorescence, 15 h; filaments grown with octadecylsulfate alongside compound | Potency, µM (series often up to 57.1 µM), for the others: at the highest dose activity change, negative = inhibition | hit rate 2% among 71,000;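 further: potency means the concentration at half of the fitted maximal effect; on the % scale 0 is the no-effect control and ±100 the full control effect; actives lower thioflavin S fluorescence by blocking filaments or displacing dye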
Target sequence (P10636 whole entry, looked up): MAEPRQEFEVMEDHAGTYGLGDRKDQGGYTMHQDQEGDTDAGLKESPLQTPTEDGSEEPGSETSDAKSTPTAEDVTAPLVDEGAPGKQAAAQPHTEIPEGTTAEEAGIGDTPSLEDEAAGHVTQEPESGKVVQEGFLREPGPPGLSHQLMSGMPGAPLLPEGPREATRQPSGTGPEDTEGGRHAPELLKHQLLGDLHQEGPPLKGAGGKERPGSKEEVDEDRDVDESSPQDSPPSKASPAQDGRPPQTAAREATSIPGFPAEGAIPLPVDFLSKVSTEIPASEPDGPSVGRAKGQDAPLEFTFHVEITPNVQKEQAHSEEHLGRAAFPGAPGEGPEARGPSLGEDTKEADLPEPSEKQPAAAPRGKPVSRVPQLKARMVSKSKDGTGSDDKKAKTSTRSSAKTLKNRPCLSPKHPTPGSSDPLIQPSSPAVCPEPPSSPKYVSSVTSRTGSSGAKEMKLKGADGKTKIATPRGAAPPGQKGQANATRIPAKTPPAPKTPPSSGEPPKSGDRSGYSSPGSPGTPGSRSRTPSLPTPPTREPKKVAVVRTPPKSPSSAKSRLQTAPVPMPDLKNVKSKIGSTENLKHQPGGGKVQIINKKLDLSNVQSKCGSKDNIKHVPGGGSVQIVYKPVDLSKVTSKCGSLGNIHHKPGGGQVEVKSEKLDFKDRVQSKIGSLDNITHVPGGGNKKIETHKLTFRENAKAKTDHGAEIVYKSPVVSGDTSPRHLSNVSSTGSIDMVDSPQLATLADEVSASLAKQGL
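Quantitative HTS: thioflavine S signal from ODS-induced tau filaments, excited at 450 nm, emission 510 nm. Conditions: 1 uM tau, 30 uM ODS, 15 h at 37 C, pH 7.4.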
Pol III holo inh: inhibitors of bacterial DNA polymerase III holoenzyme | AID 603 | Potency, µM (series often up to 57.1 µM), without a hit: top-dose activity change, negative = inhibition | hit rate 0.25% among 71,000 | reconstituted DNA polymerase III holoenzyme replication, biochemical; further: potency means the concentration at half of the fitted maximal effect; on the % scale 0 is the no-effect control and ±100 the full control effect
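Reconstituted *E. coli* holoenzyme (0.35 nM Pol III, 1 nM beta, 154 nM SSB, 2 nM primase) was preincubated with compound for 15 min at RT. Synthesis on 1.4 nM ssM13Gori ran 35 min, then was stopped with PicoGreen/EDTA and read as dsDNA fluorescence.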
Hsp90 Hop PPI: changes Hsp90-Hop TPR2A binding signal, up or down; AlphaScreen TPR2A-His6 binding biotin-Hsp90 C-terminal peptide; Potency, µM (highest dose often 57 µM), for the others: at the highest dose activity change, negative = inhibition; hit rate 0.44% among 71,000; active means well fitted curve in either direction with a large enough effect; inconclusive means small, poorly fitted or top-dose-only effect, or another doubt; further: potency means the concentration at half of the fitted maximal effect; on the % scale 0 is the no-effect control and ±100 the full control effect
ALOX15 inhib: 15-hLO (ALOX15) enzyme inhibition. Potency, µM (titrated, usually from 57.1 µM), without a hit: at the top dose activity change, negative = inhibition, actives largely listed as inhibitors. purified 15hLO-1, xylenol orange hydroperoxide absorbance. AID 887. hit rate 1.4% among 74,000; further: potency means the concentration at half of the fitted maximal effect; on the % scale 0 is the no-effect control and ±100 the full control effect; nearly all actives have a fitted effect of over 55% in size
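Quantitative HTS in 25 mM Hepes pH 7.5 containing 0.01% Triton X-100: human 15hLO-1 at 40 nM, arachidonic acid at 50 uM, 6 min turnover. Product quantified via ferrous oxidation/xylenol orange, 573:405 nm absorbance ratio.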
ERK AVP block: blocks ERK signaling stimulated by vasopressin; hit rate 0.99% among 72,000; HEK293-V1b, vasopressin-stimulated pERK AlphaScreen; Potency, µM (titrated, usually from 57.5 µM), for inactives: top-dose activity, negative = inhibition, actives largely listed as inhibitors; further: potency means the concentration at half of the fitted maximal effect; on the % scale 0 is the no-effect control and ±100 the full control effect; nearly all actives have a fitted effect of over 55% in size
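V1b-HEK293 cells; cpd 30 min 37C; 25 nM vasopressin 5 min; lyse 10 min; AlphaScreen beads 5 hr RT. Normalized to DMSO basal and 25 nM vasopressin; AC50 by Hill fit.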
TsaE inh: YjeE (TsaE) inhibition, E. coli; purified YjeE enzyme, qHTS inhibition assay; Potency, µM; AID 605; hit rate 0.05% among 71,000; P0AF67
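Fluorescence polarization of a BODIPY Texas Red–ADP probe (2 uM) bound to purified YjeE (10 uM) was read after 15 min room-temperature incubation with compounds. Loss of polarization marks inhibitors; ADP serves as titrated control.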
The depositor's hits bear a star; i = inactive; ? = inconclusive; . = no result given; ! = repeats disagree; [ ] = dose if it differs, or a comment. Unless noted, the call rests on the fitted dose curve; in most records, active means well fitted curve in the direction sought with a large enough effect; inconclusive means small, poorly fitted or top-dose-only effect, or another doubt; inactive means no such curve, though single readings can be large; an effect the other way counts as inactive or inconclusive.

SMILES	Tau filament bind	Pol III holo inh	Hsp90 Hop PPI	ALOX15 inhib	ERK AVP block	TsaE inh
Cc1noc(C)c1-c1cc(NC2CCNCC2)ncn1	-6%	-3%	0%	16µM*	18%	i
Oc1ccc2c(c1)oc1cc(O)ccc12	-19%	-1%	-2%	13µM*	-11%	i
COc1ccccc1CNc1ncnc2ccc(-c3cccc(C#N)c3)cc12	i	-7%	-7%	-10%	?	i
COc1cc(C(=O)O[C@@H]2CC(C)=CC[C@@]3(C)CC[C@](O)(C(C)C)[C@H]23)ccc1O	40µM*	-2%	-5%	.	.	i
Cc1c(N/C=C/C(=O)c2cccs2)c(=O)n(-c2ccccc2)n1C	-16%	-1%	-14%	25µM*	-3%	i
Cc1ccc(C)n1-c1ccc(N2CCOCC2)cc1	25µM*	-6%	?	2.5µM*	?	i
O=C(Nc1ccc2[nH]c3c(c2c1)CCCC3)c1ccco1	271%	?	-10%	16µM*	-22%	i
COc1ccccc1NC(=O)CSc1nnc(-c2ccco2)o1	5%	7%	0%	9%	-4%	i
O=C1c2ccccc2C(Nc2ccc(F)c(Cl)c2)N1Cc1ccco1 (stereo not drawn)	13µM*	0%	-6%	?	?	i
Nc1c2ccccc2nc2ccccc12	6%	40µM*	-3%	-1%	17%	i
Nc1nc(-c2ccco2)cs1	-8%	1%	-4%	2%	-29%	i
CCS(=O)(=O)Nc1c(C(=O)O)[nH]c2ccccc12	20µM*	-6%	-9%	-1%	-6%	i
N=c1sccn1CC(=O)Nc1ccc(S(=O)(=O)N2CCOCC2)cc1	3%	-9%	1%	2%	13%	i
Nc1c(C(=O)N2CCOCC2)sc(=S)n1-c1ccccc1	8%	0%	-8%	?	-13%	i
O=C(Nc1cccc(C(=O)N2CCCCCC2)c1)c1ccco1	3%	-1%	-1%	8%	-7%	i
CCOc1ccc(C(=O)N(CN2CCCC2=O)c2ccc(C)cc2)cc1	2%	0%	-5%	-2%	-4%	i
CC(=O)C(Sc1nn(C)c(=S)s1)C(=O)Nc1ccccc1 (stereo not drawn)	9%	-2%	-5%	7.9µM*	6%	i
CC(=O)c1ccc2c(c1)N(CCCN1CCC(CCO)CC1)c1ccccc1S2	4µM*	-3%[25.6 µM]	-10%[26 µM]	8%[25.6 µM]	13%[25.7 µM]	i
CC1=CC(C#N)(C#N)C(C#N)(C#N)C(c2ccccc2)N1 (stereo not drawn)	183%	-5%	3.2µM*	-8%	-10%	50µM*
CCc1cc(C(C)=O)c(O)cc1OCCCCCC(C)(C)c1nn[nH]n1	.	.	.	20µM*	23%	.
CC(C)NC[C@H](O)c1ccc(NS(C)(=O)=O)cc1	?	-5%	1%	-24%[25.6 µM]	1%	i
CC(C)n1c2ccccc2c2nc3ccccc3nc21	-23%	-3%	32µM*	-14%	109%	i
N#CC1=C(N)SC(N)=C(C#N)C1c1c(Cl)cccc1Cl	118%	2%	3%	?	11%	i
COC(=O)CN1C(=O)C2(C(C#N)=C(N)Oc3n[nH]c(-c4cccs4)c32)c2ccccc21 (stereo not drawn)	0%	-5%	-2%	7%	22%	i
FC(F)(F)c1cc(-c2ccc3c(c2)OCO3)nc(NCc2ccco2)n1	-10%	-9%	16%	20µM*	12%	i
SMILES	Tau filament bind	Pol III holo inh	Hsp90 Hop PPI	ALOX15 inhib	ERK AVP block	TsaE inh
O=C(Nc1ccc(N2CCCC2)cc1)c1ccc(Br)o1	3.2µM*	-16%[11.4 µM]	?	?	-14%	i
CCOc1cc(C)c(Cl)cc1S(=O)(=O)NCc1ccco1	-4%	0%	-4%	-3%	-12%	i
CCCn1c(C)nc2c(c1=O)c1nc3ccccc3nc1n2CCC1=CCCCC1	160%	-7%	-2%	-12%	-11%	i
CCN(CC)c1ccc(NC(=O)c2ccc(Br)o2)cc1	3.2µM*	3%[11.4 µM]	-29%[11 µM]	-30%[11.4 µM]	?	i
COC(=O)c1ccccc1NC(=O)CSc1nnnn1-c1ccc(C)cc1C	10µM*	-2%	-12%	?	-13%	i
COc1cc(NS(=O)(=O)c2ccc(Br)s2)cc(OC)c1	-22%	2%	0%	-5%	-1%	i
COc1cccc(-c2cncnc2NCc2cnc(C)cn2)c1	-8%	-2%	1%	-2%	-8%	i
O=S(=O)(Nn1cnnc1)c1ccccc1Cl	2%	0%	-3%	5%	18%	i
N#C/C(C(=O)N1CCOCC1)=c1\s/c(=C/c2ccncc2)c(=O)n1-c1ccccc1	-4%	-4%	-4%	14%	-1%	i
CCCCCCCNS(=O)(=O)c1cccc2c(Cl)cccc12	40µM*	2%	?	-17%[25.6 µM]	20%	i
COc1ccc(NC(=O)c2ccco2)cc1NC(=O)c1cccc(OC(C)C)c1	15%	-3%	-4%	-3%	1%	i
CCOc1ccc(NC(=O)CN2C(=O)C3CCCN3C2=O)cc1 (stereo not drawn)	7%	-1%	0%	4%	.	i
COc1ccc(NC2c3ccccc3C(=O)N2Cc2ccco2)cc1OC (stereo not drawn)	-18%	-5%	-11%	-14%	-20%	i
Cc1cc(Nc2cccc(F)c2)nc(-c2ccccc2O)n1	255%	6%	-1%	10µM*	7.9µM*	i
COc1ccccc1CNc1ncnc2ccc(-c3ccc(N(C)C)cc3)cc12	2µM*	-5%	?	-18%	?	i
O=c1c(-c2ccccc2)nc2cncnc2n1Cc1ccccc1Cl	?	-11%	-3%	4%	-24%	i
Cc1ccc(NS(=O)(=O)c2ccc(NC(=O)c3ccc(Br)o3)cc2)c(C)c1	40%	0%	-15%	16µM*	?	i
CCCOC(=O)c1ccc(OCC(O)Cn2c(C)nc3ccccc32)cc1 (stereo not drawn)	113%	2%	-6%	10%	13µM*	i
Cc1nc2c(c(=O)n1CCC1=CCCCC1)c1nc3ccccc3nc1n2/N=C/c1ccco1	2µM*	-7%	-4%	-2%	-19%	i
O=C(NCCCN1CCCCCC1)C1CC(=O)N(CCc2ccccc2)C1 (stereo not drawn)	19%	-1%	-4%	0%	29%	i
